KB-V1 MDR tox = qHTS assay for MDR1-selective chemotherapeutics: Primary screen using the drug-selected MDR subline cells KB-V1; KB-V1 MDR cells viability, CellTiter-Glo, 72 h; Potency, µM (titrated, usually from 46.1 µM), usual class: cytotoxic; 400,000 compounds, 3.4% hits; AID 1347076, 2019; note: % is set by controls: 0 for no effect and ±100 for the full control effect; nearly all actives have a fitted effect of over 60% in size
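qHTS viability screen in drug-selected KB-V1 MDR cells: 72 h compound treatment at 37 degrees C, ATP luminescence end point.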
KB-3-1 cytotox = qHTS assay for MDR1-selective chemotherapeutics: Primary screen using the parental adenocarcinoma cell KB-3-1; KB-3-1 viability, CellTiter-Glo ATP luminescence, 72 h; Potency, µM (top dose mostly 46.1 µM), usual class: cytotoxic; 400,000 compounds, 1.4% hits; AID 1347075, 2019; note: % is set by controls: 0 for no effect and ±100 for the full control effect; nearly all actives have a fitted effect of over 60% in size
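Here the drug-naive KB-3-1 line serves as comparator for MDR sub-line selectivity; cells received compound titrations, 72 h at 37 °C, then CellTiter-Glo readout.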
HT1080 IDH1KD tx = qHTS for induction of synthetic lethality in tumor cells producing 2HG: qHTS for the HT-1080-IDH1KD cell line; 360,000 compounds, 2% hits; HT-1080 IDH1 knockdown viability, ATP luminescence, 48 h; AID 686971, 2013; Potency, µM (top dose mostly 46.1 µM), for inactives: at the top dose activity, negative = toxicity, usual class: cytotoxic;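 note: 0% = DMSO wells and -100% = cell-free medium wells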
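In this qHTS, HT-1080 cells depleted of IDH1 are exposed for 48 h at 37 °C to compound titrations. Toxicity is scored from CellTiter-Glo luminescence, with DMSO as full viability and medium alone as none.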
MCF10A rereplic = A quantitative high throughput screen for small molecules that induce DNA re-replication in MCF 10a normal breast cells; MCF 10A DNA re-replication, Hoechst nuclear intensity, 48 h; Potency, µM (highest dose often 46.1 µM), inactives show at the highest dose activity, positive = re-replication, hits mostly activators; 350,000 compounds, 2.9% hits; AID 624296, 2012; note: % of control where 0% means no effect; nearly all actives have a fitted effect of over 50% in size
HT1080-NT tox = qHTS for induction of synthetic lethality in tumor cells producing 2HG: qHTS for the HT-1080-NT fibrosarcoma cell line; HT-1080-NT fibrosarcoma viability, CellTiter-Glo ATP luminescence, 48 h; Potency, µM (series often up to 46.1 µM), without a hit: at the top dose activity, negative = less viability, actives largely listed as cytotoxic; 360,000 compounds, 1.6% hits;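 note: NT is the 2HG producing partner of a matched IDH1 knockdown line; 0% = DMSO-treated cells and -100% = media-only wells without cells; nearly all actives have a fitted effect of over 55% in size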
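750 cells/well, RPMI + 5% FBS; 2 h settle, compound pin-transfer, 48 h at 37 degrees C. CellTiter-Glo 10 min RT, luminescence. Normalized to DMSO and media-only wells.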
SW480 rereplic = A quantitative high throughput screen for small molecules that induce DNA re-replication in SW480 colon adenocarcinoma cells; SW480 DNA re-replication, Hoechst DNA content imaging, 48 h; 340,000 compounds, 1.8% hits; Potency, µM (highest dose often 46.1 µM), for the others: at the top dose re-replication activation, most hits filed as activators; note: % of control where 0% means no effect; nearly all actives have a fitted effect of over 55% in size
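Hoechst fluorescence of nuclei (405 nm excitation, 500-530 nm emission) measured by plate-scanning imager after 48 hr compound exposure at 37 C; re-replication scored as increased number of nuclei with elevated intensity.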
* = called active by the depositor; i = inactive; u = inconclusive; x = not tested or not shown; ! = a repeat was not active; [ ] = remark or other dose. Most compounds without a hit are left out; they make up all but 7.9% or so of the library. Calls come from the whole dose curve; as a rule, active = well fitted curve in the direction sought with a large enough effect; inconclusive = small, poorly fitted or top-dose-only effect, or another doubt; inactive = no such curve, though single readings can be large; an effect the other way counts as inactive or inconclusive. Potency is the fitted concentration of half-maximal effect.

SMILES	KB-V1 MDR tox	KB-3-1 cytotox	HT1080 IDH1KD tx	MCF10A rereplic	HT1080-NT tox	SW480 rereplic
FC(F)(F)c1cccc(-c2cc(C3CCNCC3)[nH]n2)c1	i	i	u	u	16.4µM*	u
Cc1ccc(-c2nnn(CC(=O)N(c3ccccc3)C(C(=O)NCC3CCCO3)c3ccc(Cl)cc3)n2)cc1 (stereo not given)	i	i	-18.4%	18.4µM*	-17.7%	2.1%
Cc1ccc(-c2cc(-c3ccccc3[N+](=O)[O-])[nH]n2)c(O)c1	i	i	u	-2.4%	-13.7%	25.7%
OC(CCCN1CCCCC1)(c1ccccc1)c1ccc(C(F)(F)F)cc1 (stereo not given)	i	i	u	20.6µM*	u	u
Cc1nc(NCCN2CCOCC2)c2nnn(Cc3ccccc3Cl)c2n1	6.51µM*	i	-0.6%	1.3%	13.3%	2.2%
O=C(Nc1cc(Cl)ccc1Cl)N1CCN(C(=O)Nc2cc(Cl)ccc2Cl)CC1	14.6µM*	i	1.9%	11.1%	0.6%	9.0%
CCCCCOC(=O)Nc1nnc(CCCCC)s1	i	i	1.3%	9.3%	u	-4.7%
COc1ccc(C)cc1S(=O)(=O)NCc1ccccn1	i	i	-1.9%	x	1.0%	x
Cc1oc(-c2ccc(Cl)cc2)nc1CN1CCC(C(=O)NCc2cccs2)CC1	i	i	u	14.9%	20.6µM*	14.0%
Cc1cccc(N2CCN(C(=O)c3cnn(-c4ccccc4Cl)c3C3CCN(C(=O)OC(C)(C)C)CC3)CC2C)c1 (stereo not given)	i	i	x	x	x	x
O=C(OCC(=O)c1c[nH]c2ccccc12)c1ccc([N+](=O)[O-])s1	u	i	-12.6%	-12.2%	-2.1%	20.6µM*
O=C(N/N=C/c1ccc(Cl)cc1)c1ccc2c(c1)OCO2	i	i	u	17.1%	u	u
O=C(NCc1ccccn1)c1ccc(-c2ccccc2)cc1	i	i	-10.5%	-0.3%	7.8%	-35.6%
CN1CCN(c2ccccc2NC(=O)COc2ccc(Br)cc2)CC1	20.6µM*	i	3.6%	u	-0.8%	-10.6%
C=CCSc1nnc(CSc2nc3sc4c(c3c(=O)[nH]2)CCCC4)n1-c1ccccc1	20.6µM*	i	u	u	-16.0%	u
C/C(=N\Nc1cc(C)nc(-c2ccccc2)n1)c1cccc([N+](=O)[O-])c1	i	i	-10.4%	0.731µM*	1.4%	6.1%
CCOCCCn1c(SCc2nc3ccccc3s2)nc2ccccc2c1=O	2.31µM*	11.6µM*	u	u	u	u
COc1cc(C)c(Cl)cc1S(=O)(=O)NCCc1c(C)[nH]c2ccccc12	i	i	x	x	x	x
CCN1CCN(Cc2ccc(NC(=O)c3cc(NC(=O)c4cncc(-c5cccs5)c4)cc(OC)c3)cc2C(F)(F)F)CC1	18.4µM*!	u	18.4µM*	23.1µM*	u	u
Cc1ccccc1NC(=S)NC(NC(=O)COc1ccccc1)C(Cl)(Cl)Cl (stereo not given)	u	u	-9.6%	6.6%	-11.0%	10.0%
CCOC(=O)c1c(C)oc2cc(Cl)c(O)c(CN(C)C)c12	i	i	-5.2%	-1.4%	9.8%	1.2%
CCOc1ccc(C2c3cc(OC)c(OC)cc3CC(=O)N2c2ccc(OC)cc2)cc1 (stereo not given)	u	18.4µM*	u	124.0%	u	14.6µM*
CCCCCCCCCN(CCCCCCCCC)c1ccc(/C=C/c2ccnc3ccccc23)cc1	i	i	x	x	x	x
Cc1ccc(-c2cc(-c3ccccc3Cl)[nH]n2)c(O)c1	i	i	11.2µM*	6.4%	u	16.1%
O=C(NC1=C(Nc2ccc(Cl)cc2)C(=O)c2ccccc2C1=O)c1ccccc1	20.6µM*	18.4µM*	-17.3%	3.1%	u	u
SMILES	KB-V1 MDR tox	KB-3-1 cytotox	HT1080 IDH1KD tx	MCF10A rereplic	HT1080-NT tox	SW480 rereplic
O=C(Nc1ccc(F)cc1)c1cnc(-c2ccccc2)nc1-c1ccccc1	u	i	u	14.0%	u	u
COc1ccc(-c2[nH]c3ccccc3c2SCCNC(=O)c2cc(OC)c(OC)c(OC)c2)cc1	u	i	x	x	x	x
N#C/C(=C/c1ccc(Sc2nc3ccccc3[nH]2)o1)c1cccc(F)c1	7.31µM*	i	u	27.6%	u	u
Cn1c(Cn2c(=O)sc3ccccc32)nnc1SCC(=O)N1CCN(c2ccccc2)CC1	i	i	0.5%	-2.4%	-1.1%	2.8%
CNc1nc(C)c(C(=O)OCc2ccccc2)s1	20.6µM*	i	0.3%	u	3.1%	0.5%
CCOc1ccccc1NC(=O)c1cc(C(=O)c2cc(Br)ccc2O)coc1=N	u	u	-27.8%	7.31µM*	-11.0%	u
O=S1(=O)CC(N2CCN(Cc3ccccc3F)CC2)CN1Cc1cn(Cc2cccc(Cl)c2)nn1 (stereo not given)	i	u	-9.3%	x	-3.0%	x
O=c1oc(-c2cccs2)nc2sc3c(c12)CCCC3	i	i	-0.1%	18.4µM*	-0.5%	u
CCN(CC)CCN1C(=O)C2C(C(=O)Nc3cccc(SC)c3)C3C=CC2(O3)C1C(=O)NC1CCCC(C)C1C (stereo not given)	u	i	-24.8%	11.8%	-15.2%	18.4µM*
COc1cccc(NC(=O)C2CC(=O)N(c3ccc(Br)cc3)C2)c1 (stereo not given)	i	i	x	x	x	x
O=C(Nc1ccc(F)c(F)c1)c1cnc(-c2ccccc2)nc1-c1ccccc1	i	i	u	13µM*	u	1.8%
CCS(=O)(=O)N1CC(=O)N(c2cccc(C)c2C)C(C)(C(=O)NC2CCCCC2)C1 (stereo not given)	i	i	x	x	x	x
CCOc1ccc(CNS(=O)(=O)c2c(C(=O)N3CCCCCC3)c(C)n(C)c2C)cc1OC	i	i	x	x	x	x
COc1ccccc1C(=O)Nc1c(C(=O)N(C)c2ccccc2)sc2nc(C)cc(C)c12	i	i	x	x	x	x
O=C(c1cc(COc2ccc(F)cc2F)on1)N1CC[C@@H]2CCCC[C@H]2C1	i	i	-1.9%	5.2%	0.7%	-0.2%
O=[N+]([O-])c1ccc(O)c(/C=N/Nc2ccc(Cl)nn2)c1	i	u	0.206µM*	0.731µM*	u	u

From PubChem BioAssay
